Experimental data taken from PubChem BioAssay (NCATS).
For part of these data: Results with a measured potency or affinity are listed apart. The source made the active and inactive calls. The rule behind the calls is not given here.

Tests used:
[1] = Ebola virus entry assay, green fluorescence channel
[2] = Ebola virus entry assay, blue channel fluorescence
[3] = Ebola virus entry assay, ratio channel
[4] = Ebola virus entry assay, green channel fluorescence
[5] = Ebola virus entry assay, reporter ratio channel; Channel type: primary
[6] = Ebola virus entry assay, blue channel (ratio component)
Throughout, for efficacy: 0% is about no effect.

NS(=O)(=O)c1cc2c(cc1Cl)NCNS2(=O)=O
inactive: efficacy [1] 14.8% | outcome [2] | outcome [3] | outcome [4] | outcome [5] | outcome [6]

Oc1c(I)cc(Cl)c2cccnc12
inactive: efficacy [1] 46.4% | outcome [2] | outcome [3] | outcome [4] | outcome [5] | outcome [6]

FC(F)(F)C(Cl)Br (centres undefined)
inactive: efficacy [1] 31.6% | outcome [2] | outcome [3] | outcome [4] | outcome [5] | outcome [6]

CC(=O)Oc1c(C)c(C)c2c(c1C)CC[C@@](C)(CCC[C@H](C)CCC[C@H](C)CCCC(C)C)O2
inactive: efficacy [1] -9.77% | outcome [2] | outcome [3] | outcome [4] | outcome [5] | outcome [6]

COc1cccc2c1C(=O)c1c(O)c3c(c(O)c1C2=O)C[C@@](O)(C(=O)CO)C[C@@H]3O[C@H]1C[C@H](N)[C@H](O[C@@H]2CCCCO2)[C@H](C)O1
inactive: efficacy [1] 15.3% | outcome [2] | outcome [3] | outcome [4] | outcome [5] | outcome [6]

CC(=O)Oc1ccc(C2(c3ccc(OC(C)=O)cc3)C(=O)Nc3ccccc32)cc1
inactive: efficacy [1] -16% | outcome [2] | outcome [3] | outcome [4] | outcome [5] | outcome [6]

CC(C)CCCC(C)N (centres undefined)
inactive: efficacy [1] -16.5% | outcome [2] | outcome [3] | outcome [4] | outcome [5] | outcome [6]

CC(C)(C)c1ccc(C(=O)CCCCl)cc1
inactive: efficacy [1] -23.2% | outcome [2] | outcome [3] | outcome [4] | outcome [5] | outcome [6]

Cc1ncc(CSSCc2cnc(C)c(O)c2CO)c(CO)c1O
inactive: efficacy [1] -36.5% | outcome [2] | outcome [3] | outcome [4] | outcome [5] | outcome [6]

O=C(O)CCC(=O)c1ccc(-c2ccccc2)cc1
inactive: efficacy [1] 17.7% | outcome [2] | outcome [3] | outcome [4] | outcome [5] | outcome [6]

Cc1sccc1Br
inactive: efficacy [1] -12.3% | outcome [2] | outcome [3] | outcome [4] | outcome [5] | outcome [6]

CCn1cc(C(=O)O)c(=O)c2cc(F)c(N3CCNCC3)nc21
inactive: efficacy [1] -17.3% | outcome [2] | outcome [3] | outcome [4] | outcome [5] | outcome [6]

N[C@H](Cc1c[nH]c2ccccc12)C(=O)O
inactive: efficacy [1] 29.9% | outcome [2] | outcome [3] | outcome [4] | outcome [5] | outcome [6]

Cc1cccc(C)c1NC(=O)C(C)N (centres undefined)
inactive: efficacy [1] -28.5% | outcome [2] | outcome [3] | outcome [4] | outcome [5] | outcome [6]

Cc1ccc(Nc2c(F)cccc2Cl)c(CC(=O)O)c1
inactive: efficacy [1] -7.19% | outcome [2] | outcome [3] | outcome [4] | outcome [5] | outcome [6]

C#C[C@]1(O)CC[C@H]2[C@@H]3CCc4cc(OC)ccc4[C@H]3CC[C@@]21C
active: AC50 [3] 2820 nM | AC50 [5] 2820 nM
inactive: efficacy [1] 19% | outcome [2] | outcome [4] | outcome [6]

O=C(O)C1CCC1
inactive: efficacy [1] -19% | outcome [2] | outcome [3] | outcome [4] | outcome [5] | outcome [6]

CCCN(CCC)C(=O)C(CCC(=O)O)NC(=O)c1ccccc1 (centres undefined)
inactive: efficacy [1] 17.5% | outcome [2] | outcome [3] | outcome [4] | outcome [5] | outcome [6]

CC(=O)[C@H]1CC[C@H]2[C@@H]3CC=C4C[C@@H](O)CC[C@]4(C)[C@H]3CC[C@]12C
inactive: efficacy [1] -13.3% | outcome [2] | outcome [3] | outcome [4] | outcome [5] | outcome [6]

CC(C)NC(=O)c1ccc(C=O)cc1
inactive: efficacy [1] 10.7% | outcome [2] | outcome [3] | outcome [4] | outcome [5] | outcome [6]

C[N+](C)(C)CCOC(=O)C(O)(c1ccccc1)c1ccccc1
inactive: efficacy [1] -27.9% | outcome [2] | outcome [3] | outcome [4] | outcome [5] | outcome [6]

O=C(OCC(O)CO)c1ccccc1Nc1ccnc2c(C(F)(F)F)cccc12 (centres undefined)
inactive: efficacy [1] 31.1% | outcome [2] | outcome [3] | outcome [4] | outcome [5] | outcome [6]

C[N+](C)(C)CCOC(=O)CCC(=O)OCC[N+](C)(C)C
inactive: efficacy [1] 18.3% | outcome [2] | outcome [3] | outcome [4] | outcome [5] | outcome [6]

Cc1cc(O)c(C)c(C)c1O
inactive: efficacy [1] -20.2% | outcome [2] | outcome [3] | outcome [4] | outcome [5] | outcome [6]

NC(=O)C1(N2CCCCC2)CCN(CCCC(=O)c2ccc(F)cc2)CC1
inactive: efficacy [1] 25.9% | outcome [2] | outcome [3] | outcome [4] | outcome [5] | outcome [6]

O=C1CC2(CCCC2)CC(=O)N1CCNCC1COc2ccccc2O1 (centres undefined)
inactive: efficacy [1] 16.2% | outcome [2] | outcome [3] | outcome [4] | outcome [5] | outcome [6]

OC[C@H]1O[C@@H](n2cnc3c(=S)nc[nH]c32)[C@H](O)[C@@H]1O
inactive: efficacy [1] 23.6% | outcome [2] | outcome [3] | outcome [4] | outcome [5] | outcome [6]

CC(=O)OCC(=O)[C@@]1(O)CCC2C3CCC4=CC(=O)CC[C@]4(C)C3[C@@H](O)C[C@@]21C (some centres undefined)
inactive: efficacy [1] -12.5% | outcome [2] | outcome [3] | outcome [4] | outcome [5] | outcome [6]

CCCCOc1ccc(CC(=O)NO)cc1
inactive: efficacy [1] -9.53% | outcome [2] | outcome [3] | outcome [4] | outcome [5] | outcome [6]
